# Experiments:
# [1] = target: Sphingosine kinase 1 (Homo sapiens) (UniProt Q9NYA1); conditions: at 1 µM;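 note: mean SPHK1 inhibition value reported from the GSK PKIS kinase panel screen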
# [2] = target: T1, Sphingosine kinase 2 (Homo sapiens) (UniProt Q9NRA0); conditions: at 0.1 µM
# T1 sequence (whole entry): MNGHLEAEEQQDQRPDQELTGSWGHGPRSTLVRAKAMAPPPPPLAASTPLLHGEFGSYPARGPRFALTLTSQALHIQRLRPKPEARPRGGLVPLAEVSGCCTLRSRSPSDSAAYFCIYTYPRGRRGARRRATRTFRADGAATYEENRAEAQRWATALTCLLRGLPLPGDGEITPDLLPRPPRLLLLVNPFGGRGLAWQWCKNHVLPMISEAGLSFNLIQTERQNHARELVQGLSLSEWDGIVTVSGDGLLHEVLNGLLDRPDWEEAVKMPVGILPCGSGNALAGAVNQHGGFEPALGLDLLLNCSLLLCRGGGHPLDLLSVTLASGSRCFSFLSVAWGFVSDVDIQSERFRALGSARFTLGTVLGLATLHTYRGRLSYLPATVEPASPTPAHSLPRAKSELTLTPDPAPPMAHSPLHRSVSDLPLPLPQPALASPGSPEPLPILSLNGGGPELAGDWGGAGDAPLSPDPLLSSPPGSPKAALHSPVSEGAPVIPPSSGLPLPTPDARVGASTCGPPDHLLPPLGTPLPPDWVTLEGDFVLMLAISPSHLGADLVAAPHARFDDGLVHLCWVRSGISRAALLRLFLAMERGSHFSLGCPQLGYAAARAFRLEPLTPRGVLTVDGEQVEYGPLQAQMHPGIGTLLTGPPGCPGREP
# [3] = target: T1, Sphingosine kinase 2 (Homo sapiens); conditions: at 1 µM
# [4] = target: Casein kinase II subunit alpha (Homo sapiens) (UniProt P68400); conditions: at 0.1 µM
# [5] = target: Casein kinase II subunit alpha (Homo sapiens) (UniProt P68400); conditions: at 1 µM
# [6] = target: T2, Inhibitor of nuclear factor kappa-B kinase subunit alpha (Homo sapiens) (UniProt O15111); conditions: at 0.1 µM
# T2 sequence (whole entry): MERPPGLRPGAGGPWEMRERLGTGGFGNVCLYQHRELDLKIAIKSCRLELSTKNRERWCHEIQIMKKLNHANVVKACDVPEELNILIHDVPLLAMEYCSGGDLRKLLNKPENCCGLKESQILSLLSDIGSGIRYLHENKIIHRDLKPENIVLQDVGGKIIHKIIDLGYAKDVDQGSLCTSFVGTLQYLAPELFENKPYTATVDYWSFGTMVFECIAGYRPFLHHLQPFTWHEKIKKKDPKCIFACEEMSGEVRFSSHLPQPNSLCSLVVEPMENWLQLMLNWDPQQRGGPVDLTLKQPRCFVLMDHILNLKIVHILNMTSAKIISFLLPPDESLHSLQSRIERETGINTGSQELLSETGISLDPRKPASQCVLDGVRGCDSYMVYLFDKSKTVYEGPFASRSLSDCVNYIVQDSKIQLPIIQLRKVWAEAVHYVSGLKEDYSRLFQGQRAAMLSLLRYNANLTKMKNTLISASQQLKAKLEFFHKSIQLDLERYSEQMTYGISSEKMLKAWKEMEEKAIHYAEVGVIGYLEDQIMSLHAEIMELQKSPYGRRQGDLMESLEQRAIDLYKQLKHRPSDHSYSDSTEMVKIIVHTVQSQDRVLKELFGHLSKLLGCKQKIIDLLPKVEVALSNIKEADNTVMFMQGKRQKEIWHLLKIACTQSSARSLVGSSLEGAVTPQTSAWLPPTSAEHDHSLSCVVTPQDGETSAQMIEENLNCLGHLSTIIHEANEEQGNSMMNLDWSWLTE
# [7] = target: T2, Inhibitor of nuclear factor kappa-B kinase subunit alpha (Homo sapiens); conditions: at 1 µM
# [8] = target: T3, Inhibitor of nuclear factor kappa-B kinase subunit beta (Homo sapiens) (UniProt O14920); conditions: at 0.1 µM
# T3 sequence (whole entry): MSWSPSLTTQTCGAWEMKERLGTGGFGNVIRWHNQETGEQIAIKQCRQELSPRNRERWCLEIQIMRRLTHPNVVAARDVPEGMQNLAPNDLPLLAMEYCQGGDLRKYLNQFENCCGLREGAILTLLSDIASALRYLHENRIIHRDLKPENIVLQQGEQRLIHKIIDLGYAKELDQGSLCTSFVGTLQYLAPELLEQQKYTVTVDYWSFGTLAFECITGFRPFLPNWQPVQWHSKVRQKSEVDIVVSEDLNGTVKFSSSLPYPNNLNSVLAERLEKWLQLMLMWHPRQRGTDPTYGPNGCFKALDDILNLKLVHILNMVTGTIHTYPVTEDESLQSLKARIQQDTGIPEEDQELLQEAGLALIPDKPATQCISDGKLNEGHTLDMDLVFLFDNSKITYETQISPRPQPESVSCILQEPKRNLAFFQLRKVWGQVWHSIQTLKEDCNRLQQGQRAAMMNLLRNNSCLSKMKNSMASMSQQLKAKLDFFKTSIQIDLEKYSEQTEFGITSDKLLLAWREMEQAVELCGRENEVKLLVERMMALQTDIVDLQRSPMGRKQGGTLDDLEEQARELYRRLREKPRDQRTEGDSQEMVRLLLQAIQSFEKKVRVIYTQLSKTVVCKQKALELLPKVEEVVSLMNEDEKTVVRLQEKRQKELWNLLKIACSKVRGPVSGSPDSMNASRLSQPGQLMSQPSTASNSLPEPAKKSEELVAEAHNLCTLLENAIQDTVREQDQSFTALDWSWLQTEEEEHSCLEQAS
# [9] = target: T3, Inhibitor of nuclear factor kappa-B kinase subunit beta (Homo sapiens); conditions: at 1 µM
# [10] = target: T4, Inhibitor of nuclear factor kappa-B kinase subunit epsilon (Homo sapiens) (UniProt Q14164); conditions: at 0.1 µM
# T4 sequence (whole entry): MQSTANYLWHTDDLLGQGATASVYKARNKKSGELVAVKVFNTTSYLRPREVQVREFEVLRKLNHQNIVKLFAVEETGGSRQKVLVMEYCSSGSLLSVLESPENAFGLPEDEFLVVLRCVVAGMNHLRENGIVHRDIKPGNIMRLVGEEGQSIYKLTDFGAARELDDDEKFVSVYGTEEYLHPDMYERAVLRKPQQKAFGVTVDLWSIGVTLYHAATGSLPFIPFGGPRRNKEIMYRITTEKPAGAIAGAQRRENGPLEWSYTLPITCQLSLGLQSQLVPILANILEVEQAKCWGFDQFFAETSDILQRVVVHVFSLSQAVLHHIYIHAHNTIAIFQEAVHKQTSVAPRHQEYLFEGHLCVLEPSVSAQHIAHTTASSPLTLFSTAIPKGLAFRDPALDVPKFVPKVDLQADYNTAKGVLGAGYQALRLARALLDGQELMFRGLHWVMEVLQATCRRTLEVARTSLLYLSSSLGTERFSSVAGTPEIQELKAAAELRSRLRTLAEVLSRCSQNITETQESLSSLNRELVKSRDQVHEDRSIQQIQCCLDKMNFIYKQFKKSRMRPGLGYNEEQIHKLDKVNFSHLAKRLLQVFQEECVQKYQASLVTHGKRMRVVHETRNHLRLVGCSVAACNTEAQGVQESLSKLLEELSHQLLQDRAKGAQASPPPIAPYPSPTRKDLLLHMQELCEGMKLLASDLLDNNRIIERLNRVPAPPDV
# [11] = target: T4, Inhibitor of nuclear factor kappa-B kinase subunit epsilon (Homo sapiens); conditions: at 1 µM
# [12] = target: T5, Serine/threonine-protein kinase Nek1 (Homo sapiens) (UniProt Q96PY6); conditions: at 0.1 µM
# T5 sequence (whole entry): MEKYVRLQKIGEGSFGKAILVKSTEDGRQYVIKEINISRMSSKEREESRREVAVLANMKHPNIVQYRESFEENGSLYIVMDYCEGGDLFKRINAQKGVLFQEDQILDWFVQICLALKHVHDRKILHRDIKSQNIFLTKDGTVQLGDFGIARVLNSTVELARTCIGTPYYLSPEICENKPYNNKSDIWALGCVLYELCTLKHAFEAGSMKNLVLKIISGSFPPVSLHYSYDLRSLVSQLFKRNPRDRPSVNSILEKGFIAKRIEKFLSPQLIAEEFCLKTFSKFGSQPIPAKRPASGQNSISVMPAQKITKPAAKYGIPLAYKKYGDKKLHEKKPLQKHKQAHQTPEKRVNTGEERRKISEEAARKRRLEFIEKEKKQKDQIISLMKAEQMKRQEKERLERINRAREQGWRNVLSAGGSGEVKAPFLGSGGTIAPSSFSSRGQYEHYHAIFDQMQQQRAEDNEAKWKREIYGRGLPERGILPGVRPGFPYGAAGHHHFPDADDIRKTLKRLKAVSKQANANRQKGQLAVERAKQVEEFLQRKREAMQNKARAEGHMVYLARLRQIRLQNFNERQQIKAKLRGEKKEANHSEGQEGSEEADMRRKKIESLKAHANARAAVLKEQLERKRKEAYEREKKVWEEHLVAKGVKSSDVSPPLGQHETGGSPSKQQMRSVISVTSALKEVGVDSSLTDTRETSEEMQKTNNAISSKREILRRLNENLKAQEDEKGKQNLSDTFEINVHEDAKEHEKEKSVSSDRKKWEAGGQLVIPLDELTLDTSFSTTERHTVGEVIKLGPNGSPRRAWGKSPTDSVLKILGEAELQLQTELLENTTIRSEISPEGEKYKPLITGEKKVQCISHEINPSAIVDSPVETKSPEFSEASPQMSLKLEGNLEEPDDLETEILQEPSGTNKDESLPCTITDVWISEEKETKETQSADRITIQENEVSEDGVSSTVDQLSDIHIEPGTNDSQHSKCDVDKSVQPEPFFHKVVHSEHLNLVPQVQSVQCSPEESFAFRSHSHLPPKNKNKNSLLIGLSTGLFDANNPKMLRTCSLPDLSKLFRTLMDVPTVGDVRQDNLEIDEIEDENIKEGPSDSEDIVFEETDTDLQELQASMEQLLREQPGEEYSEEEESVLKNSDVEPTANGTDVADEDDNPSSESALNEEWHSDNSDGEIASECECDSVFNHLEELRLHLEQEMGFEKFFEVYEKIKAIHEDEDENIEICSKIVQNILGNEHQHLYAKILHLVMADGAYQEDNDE
# [13] = target: T5, Serine/threonine-protein kinase Nek1 (Homo sapiens); conditions: at 1 µM
# [14] = target: T6, Serine/threonine-protein kinase Nek2 (Homo sapiens) (UniProt P51955); conditions: at 0.1 µM
# T6 sequence (whole entry): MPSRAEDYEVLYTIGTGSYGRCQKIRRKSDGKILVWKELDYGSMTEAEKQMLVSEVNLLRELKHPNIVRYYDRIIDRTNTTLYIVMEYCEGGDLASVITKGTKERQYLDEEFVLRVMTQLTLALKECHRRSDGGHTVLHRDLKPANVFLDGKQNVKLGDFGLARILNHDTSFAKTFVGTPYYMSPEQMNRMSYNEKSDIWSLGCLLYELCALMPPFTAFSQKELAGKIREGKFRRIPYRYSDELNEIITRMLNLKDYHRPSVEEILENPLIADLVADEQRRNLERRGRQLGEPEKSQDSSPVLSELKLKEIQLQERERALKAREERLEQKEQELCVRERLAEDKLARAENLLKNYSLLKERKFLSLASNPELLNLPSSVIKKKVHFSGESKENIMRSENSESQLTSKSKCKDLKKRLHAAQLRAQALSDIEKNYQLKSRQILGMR
# [15] = target: T6, Serine/threonine-protein kinase Nek2 (Homo sapiens); conditions: at 1 µM
# [16] = target: Serine/threonine-protein kinase Nek6 (Homo sapiens) (UniProt Q9HC98); conditions: at 0.1 µM
# [17] = target: Serine/threonine-protein kinase Nek6 (Homo sapiens) (UniProt Q9HC98); conditions: at 1 µM
# [18] = target: Serine/threonine-protein kinase Nek7 (Homo sapiens) (UniProt Q8TDX7); conditions: at 0.1 µM
# [19] = target: Serine/threonine-protein kinase Nek7 (Homo sapiens) (UniProt Q8TDX7); conditions: at 1 µM
# [20] = target: T7, Serine/threonine-protein kinase Nek9 (Homo sapiens) (UniProt Q8TD19); conditions: at 0.1 µM;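 note: reported value is the mean percent inhibition of NEK9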
# T7 sequence (whole entry): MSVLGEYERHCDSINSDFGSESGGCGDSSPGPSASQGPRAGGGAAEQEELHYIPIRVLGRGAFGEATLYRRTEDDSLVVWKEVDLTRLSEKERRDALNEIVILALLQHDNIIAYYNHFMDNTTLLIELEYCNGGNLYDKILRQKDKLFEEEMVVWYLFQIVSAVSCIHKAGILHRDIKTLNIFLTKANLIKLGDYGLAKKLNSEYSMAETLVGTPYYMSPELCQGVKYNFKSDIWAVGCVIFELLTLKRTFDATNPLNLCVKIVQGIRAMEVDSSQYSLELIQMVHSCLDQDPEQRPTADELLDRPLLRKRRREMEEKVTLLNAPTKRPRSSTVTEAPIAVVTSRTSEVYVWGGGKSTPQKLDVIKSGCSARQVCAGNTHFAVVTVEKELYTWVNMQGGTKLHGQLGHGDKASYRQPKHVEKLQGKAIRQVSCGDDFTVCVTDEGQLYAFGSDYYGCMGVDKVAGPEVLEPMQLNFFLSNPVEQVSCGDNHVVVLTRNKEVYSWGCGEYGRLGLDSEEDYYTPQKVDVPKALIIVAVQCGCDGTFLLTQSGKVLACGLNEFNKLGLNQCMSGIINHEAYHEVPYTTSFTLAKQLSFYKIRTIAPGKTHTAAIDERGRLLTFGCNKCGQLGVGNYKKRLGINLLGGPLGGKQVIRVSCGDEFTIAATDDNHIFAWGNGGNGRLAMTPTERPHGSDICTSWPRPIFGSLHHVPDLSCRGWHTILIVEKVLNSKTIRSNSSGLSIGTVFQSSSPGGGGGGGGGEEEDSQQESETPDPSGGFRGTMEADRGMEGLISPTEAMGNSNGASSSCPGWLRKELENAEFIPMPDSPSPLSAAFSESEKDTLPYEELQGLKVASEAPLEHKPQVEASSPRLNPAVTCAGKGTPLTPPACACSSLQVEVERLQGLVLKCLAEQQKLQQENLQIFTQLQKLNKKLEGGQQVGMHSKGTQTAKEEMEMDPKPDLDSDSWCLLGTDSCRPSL
# Sequence of Serine/threonine-protein kinase Nek6 (Homo sapiens) (Q9HC98 whole entry): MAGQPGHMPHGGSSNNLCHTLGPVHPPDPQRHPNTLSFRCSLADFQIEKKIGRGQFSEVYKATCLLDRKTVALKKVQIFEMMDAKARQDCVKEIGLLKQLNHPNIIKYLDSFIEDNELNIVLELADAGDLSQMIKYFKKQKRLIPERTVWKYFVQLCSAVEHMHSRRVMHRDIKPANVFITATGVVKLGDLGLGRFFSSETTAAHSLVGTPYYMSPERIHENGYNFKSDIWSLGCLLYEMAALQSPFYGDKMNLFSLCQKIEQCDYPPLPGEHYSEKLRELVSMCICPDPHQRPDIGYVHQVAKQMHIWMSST
# Sequence of Casein kinase II subunit alpha (Homo sapiens) (P68400 whole entry, looked up): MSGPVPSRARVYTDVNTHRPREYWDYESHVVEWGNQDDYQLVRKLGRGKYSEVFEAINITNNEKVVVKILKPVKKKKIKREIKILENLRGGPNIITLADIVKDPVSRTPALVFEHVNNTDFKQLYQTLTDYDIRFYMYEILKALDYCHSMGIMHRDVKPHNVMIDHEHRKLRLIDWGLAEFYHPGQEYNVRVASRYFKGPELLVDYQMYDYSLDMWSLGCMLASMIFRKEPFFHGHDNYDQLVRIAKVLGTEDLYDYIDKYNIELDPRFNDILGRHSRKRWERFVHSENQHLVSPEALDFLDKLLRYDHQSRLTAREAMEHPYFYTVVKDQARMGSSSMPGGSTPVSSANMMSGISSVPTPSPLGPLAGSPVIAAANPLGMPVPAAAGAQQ
# Sequence of Serine/threonine-protein kinase Nek7 (Homo sapiens) (Q8TDX7 whole entry, looked up): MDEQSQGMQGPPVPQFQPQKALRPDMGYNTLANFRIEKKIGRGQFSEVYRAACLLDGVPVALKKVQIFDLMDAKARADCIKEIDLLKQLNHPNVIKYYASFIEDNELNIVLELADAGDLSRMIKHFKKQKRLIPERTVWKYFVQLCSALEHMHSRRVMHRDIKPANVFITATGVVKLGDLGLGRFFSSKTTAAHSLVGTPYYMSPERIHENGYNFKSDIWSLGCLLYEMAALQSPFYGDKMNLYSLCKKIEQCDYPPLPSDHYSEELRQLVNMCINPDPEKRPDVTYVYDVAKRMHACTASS
# Sequence of Sphingosine kinase 1 (Homo sapiens) (Q9NYA1 whole entry): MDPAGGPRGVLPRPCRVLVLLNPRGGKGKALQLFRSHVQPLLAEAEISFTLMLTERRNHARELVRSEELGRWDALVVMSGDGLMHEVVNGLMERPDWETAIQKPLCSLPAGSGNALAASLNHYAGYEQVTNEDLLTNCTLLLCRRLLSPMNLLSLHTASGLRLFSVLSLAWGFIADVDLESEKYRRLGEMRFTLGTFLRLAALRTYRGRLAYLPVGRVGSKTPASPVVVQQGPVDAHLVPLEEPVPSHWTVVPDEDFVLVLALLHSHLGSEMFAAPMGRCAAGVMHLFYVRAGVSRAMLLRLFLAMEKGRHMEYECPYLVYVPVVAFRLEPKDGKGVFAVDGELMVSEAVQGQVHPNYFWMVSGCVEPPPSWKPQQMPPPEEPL
smiles,measurement,setting,value
CCN(CC)Cc1ccc(Nc2nccc(-c3cnn4ncccc34)n2)cc1,inhibition,[1],7.74%
same,inhibition,[2],4.29%
same,inhibition,[3],2.72%
same,inhibition,[4],10.9%
same,inhibition,[5],31.1%
same,inhibition,[6],3.66%
same,inhibition,[7],34.9%
same,inhibition,[8],7.57%
same,inhibition,[9],17.5%
same,inhibition,[10],8.95%
same,inhibition,[11],17.8%
same,inhibition,[12],2.8%
same,inhibition,[13],4.48%
same,inhibition,[14],4.07%
same,inhibition,[15],3.41%
same,inhibition,[16],1.02%
same,inhibition,[17],-0.16%
same,inhibition,[18],3.37%
same,inhibition,[19],9.4%
same,inhibition,[20],6.44%

# Reference: ChEMBL document CHEMBL1961873, “Compounds: GSK PKIS; Assays: Nanosyn kinase panel” (2012)
